Laboratory results published in PubChem BioAssay.
Calls of active or inactive are those of the source.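 Rule for the calls: active = z-score of at least 1.8 in each of two replicates, scored against plate mean and spread of sample wells; inactive = the rest.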

Experiment: viability rescue of complex I mutant cybrids, primary screen, cell-based, galactose medium, ATP luminescence (AID 1645843);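 note: positive z means more ATP and so rescue of galactose-driven cybrid death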
Details: complex I mutant cybrid cells, 72 h, stronger effect = higher value

Which z-score does the source give for `CCCCn1nnnc1NC(=O)NC1CCN(Cc2ccncc2)CC1` here?
The z-score was -0.755 (inactive).

With `O=C(C1CCCCCC1)N1CCC(n2cc(C3CCCCC3)nn2)CC1` as the compound, how does the z-score read?
Its z-score is 2.69 (active).

For `Cc1cc(-c2ccccc2C(F)(F)F)nc(N)n1`, which z-score is on record?
The z-score was -0.545 (inactive).

For `CCC(CO)n1cnc2sc3c(c2c1=O)CCCCC3` (stereo not given), which z-score is on record?
The z-score was 1.99 (inactive).

For `c1ccc(-c2nc3c(cnn3C3CCCCC3)[nH]2)c(Cn2cccn2)c1`, which z-score is on record?
The z-score was 0.525 (inactive).

With `N#Cc1ccc(C(=O)N2CCNC(=O)C2Cc2ccccc2)cc1` (stereo not given) as the compound, how does the z-score read?
Its z-score is -0.47 (inactive).

With `O=C(c1cn2cccnc2n1)N1CCCC(Cn2cc(C3CCCC3)nn2)C1` (stereo not given) as the compound, how does the z-score read?
Its z-score is -0.49 (inactive).

For `CCn1cc(-c2cc(C(=O)N3CCCCCC3)c3ccc(C)c(C)c3n2)cn1`, which z-score is on record?
The z-score was 1.92 (active).

Which z-score does the source give for `O=C1CCCc2occ(C(=O)N3CCc4[nH]nc(C5CCC5)c4C3)c21` here?
Its z-score is 0.15 (inactive).

Which z-score does the source give for `Cc1ccccc1N1CCCN(C(=O)CCC(C)C)CC1` here?
The z-score was 3.28 (active).

Which z-score does the source give for `Cc1cc(N2CCCN(C(=O)Nc3nncs3)CC2)ccn1` here?
Its z-score is -0.265 (inactive).

With `CCOc1ccc2ccccc2c1-c1nc2c(cnn2CC)[nH]1` as the compound, how does the z-score read?
Its z-score is -0.255 (inactive).

Which z-score does the source give for `COc1ccc(F)cc1-c1cnn(CC(=O)Nc2cc(C)nn2C)c1` here?
Its z-score is 0.085 (inactive).

With `Cc1cccc2c(C(=O)N3CCC(C)(C)C3)cc(-c3cnc(C4CC4)nc3)nc12` as the compound, how does the z-score read?
Its z-score is 2.3 (active).

With `O=c1cc(CCn2cccn2)nc(-c2ccc(CN3CCC[C@@H](O)C3)cc2)[nH]1` as the compound, how does the z-score read?
The z-score was -0.025 (inactive).

For `Cn1cc(-c2cc(C(=O)N3CCc4ccccc4C3)c3cc(F)ccc3n2)cn1`, which z-score is on record?
The z-score was 1 (inactive).

Which z-score does the source give for `O=C(Nc1cccnc1)c1csc(Cc2ccccc2)n1` here?
Its z-score is -0.815 (inactive).

With `Cc1nn(C)c(C)c1-c1ccnc(NCc2ccc3nsnc3c2)n1` as the compound, how does the z-score read?
The z-score was -0.665 (inactive).

For `COc1ccc(OC)c(-c2ncnc3sc(C)c(C)c23)c1`, which z-score is on record?
Its z-score is 0.645 (inactive).

For `CCCN(C(=O)c1cccc(C#CC(C)(C)O)c1)C(CC)CC`, which z-score is on record?
Its z-score is -0.23 (inactive).

With `Cc1nnc(NC(=O)N(C)CC2COc3ccccc3O2)s1` (stereo not given) as the compound, how does the z-score read?
The z-score was 0.025 (inactive).

With `O=C(CC1CCCCCC1)N1CCC(n2cc(-c3ccccn3)nn2)CC1` as the compound, how does the z-score read?
The z-score was -0.34 (inactive).

Which z-score does the source give for `O=C(Cn1cc(-c2cncnc2)cn1)Nc1ccnn1Cc1ccco1` here?
The z-score was 1.12 (inactive).

Which z-score does the source give for `CC(C)Oc1ccc(Cl)cc1-c1nnc2ccc(Cl)cn12` here?
Its z-score is 0.31 (inactive).

Which z-score does the source give for `Cc1cc(NC(=O)CCC2CC2)n(C(C)C)n1` here?
The z-score was -0.44 (inactive).

With `CCCCCC(=O)N1CCC(n2cc(C3CCCCC3)nn2)CC1` as the compound, how does the z-score read?
The z-score was -0.415 (inactive).

Which z-score does the source give for `CC(=O)NCCC1CCN(C(=O)C(C)(C)Oc2cc(C)ccc2Cl)CC1` here?
Its z-score is -0.545 (inactive).

For `O=C(c1ccc(OC2(C(=O)O)CCSCC2)cc1)N1CCOCC1`, which z-score is on record?
The z-score was -0.515 (inactive).

For `COc1ccc(CC(=O)NCc2cccc(SC)c2)cc1`, which z-score is on record?
Its z-score is 0.19 (inactive).

With `CC(CC12CC3CC(CC(C3)C1)C2)n1cnc2nccnc2c1=O` (stereo not given) as the compound, how does the z-score read?
Its z-score is 1.54 (inactive).

For `COC(=O)CCC1CCN(C(=O)CCC(C)C)CC1`, which z-score is on record?
Its z-score is -0.56 (inactive).

Which z-score does the source give for `O=C(C1CCCCCC1)N1CCCC(Cn2cc(-c3ccccn3)nn2)C1` (stereo not given) here?
Its z-score is -0.33 (inactive).

Which z-score does the source give for `COc1cccc2ccc(-c3ccc(C(=O)N(C)C)cc3)nc12` here?
Its z-score is 1.37 (inactive).

With `COc1cccc2ccc(-c3ccc(C(C)=O)cc3)nc12` as the compound, how does the z-score read?
Its z-score is 2.67 (active).

For `COc1ccccc1OC(C)c1nc(Cc2cccc(C(F)(F)F)c2)no1` (stereo not given), which z-score is on record?
Its z-score is 0.51 (inactive).

For `CCCCC(CO)NC(C)CCc1ccc(OC)cc1` (stereo not given), which z-score is on record?
Its z-score is -0.47 (inactive).

With `Cc1nc(C(=O)N2CCCC(Cn3cc(-c4ccsc4)nn3)C2)cs1` (stereo not given) as the compound, how does the z-score read?
The z-score was -0.08 (inactive).

For `CCCC(C)c1nc2c(cnn2CC(C)C)[nH]1` (stereo not given), which z-score is on record?
Its z-score is 1.06 (inactive).

Which z-score does the source give for `CCN(C(=O)c1cc(-c2cnc(C(C)C)nc2)nc2cc(F)ccc12)C(C)C` here?
Its z-score is -0.47 (inactive).

Which z-score does the source give for `O=c1cc(-c2ccccc2Cl)nc(-c2ccc(CN3CC[C@H](O)C3)cc2)[nH]1` here?
Its z-score is 0.305 (inactive).
